From publication PMC8384837, “Expanding the binding specificity for RNA recognition by a PUF domain”

These sequences were tested against PUM1 PUF domain R4-PFC (Homo sapiens, UniProt Q14671 828-1176, N971P;H972F;Q975C) (assay: yeast three-hybrid, YBZ-1, SC-Leu-His + 0.5 mM 3-AT, 4 days). Settings: tags: N-Gal4 AD-HA kept; label: inside an RPR1-promoter hybrid RNA with tandem MS2 sites; ssRNA.
In short: (§1)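 Each repeat of the Pumilio-1 PUF domain was randomized at its three base-contacting residues, and these libraries were co-expressed from a centromeric plasmid with matching RNA elements in strain YBZ-1. After four days on SC-Leu (input) or SC-Leu-His + 0.5 mM 3-AT (selection), the repeat regions were PCR-amplified and Illumina-sequenced. The interaction score compares variant frequency between input and selection as a log change, computed in log2 with a pseudocount of 1 for absent variants.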

Sequence | binding signal
GGCUAGAACUAGUGGAUCCCCCGGCGCCCGGCGGCUCGAGCCCGGGUAAGUGUACAUAGUCUGCAUGCCGCCGGGCGCCAUGCCUGCAGGUCGACUCUAGAAAACAUG | 5.29 log2 enrichment (interaction score)
GGCUAGAACUAGUGGAUCCCCCGGCGCCCGGCGGCUCGAGCCCGGGUAAGUGUAUAUAGUCUGCAUGCCGCCGGGCGCCAUGCCUGCAGGUCGACUCUAGAAAACAUG | 7.01 log2 enrichment (interaction score)
GGCUAGAACUAGUGGAUCCCCCGGCGCCCGGCGGCUCGAGCCCGGGUAAGUGUAAAUAGUCUGCAUGCCGCCGGGCGCCAUGCCUGCAGGUCGACUCUAGAAAACAUG | 7.66 log2 enrichment (interaction score)

These sequences were tested against PUM1 PUF domain R5-RRY (Homo sapiens, UniProt Q14671 828-1176, C1007R;Q1011Y) in the same assay as above. Settings: tags: N-Gal4 AD-HA kept; label: inside an RPR1-promoter hybrid RNA with tandem MS2 sites; ssRNA.
In short: as §1

Sequence | binding signal
GGCUAGAACUAGUGGAUCCCCCGGCGCCCGGCGGCUCGAGCCCGGGUAAGUGUCAAUAGUCUGCAUGCCGCCGGGCGCCAUGCCUGCAGGUCGACUCUAGAAAACAUG | 4.32 log2 enrichment (interaction score)
GGCUAGAACUAGUGGAUCCCCCGGCGCCCGGCGGCUCGAGCCCGGGUAAGUGUUAAUAGUCUGCAUGCCGCCGGGCGCCAUGCCUGCAGGUCGACUCUAGAAAACAUG | 3.28 log2 enrichment (interaction score)
GGCUAGAACUAGUGGAUCCCCCGGCGCCCGGCGGCUCGAGCCCGGGUAAGUGUAAAUAGUCUGCAUGCCGCCGGGCGCCAUGCCUGCAGGUCGACUCUAGAAAACAUG | 1.18 log2 enrichment (interaction score)
